Data taken from PubChem BioAssay.
The source made the active and inactive calls.

Legend:
[1] = tested on: Plasmodium falciparum Sir2 (PF13_0152, Sir2A); test: Plasmodium falciparum Sir2A binding compounds – biochemical, small-molecule microarray, 635 nm fluorescence, primary screen (AID 1098); conditions: fluorescence 635 nm, higher = more signal;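 note: score merges spot fluorescence intensity with its signal-to-noise ratio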
[2] = probe aDKK1 binding to arrayed compounds – biochemical, biotinylated probe, 635/667 nm fluorescence, primary screen (AID 1099); conditions: small-molecule microarray, higher = more signal;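 note: score merges 667nm spot fluorescence with signal to noise across triplicate slides; reference of the scale not given here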
[3] = probe aCHRDL2 binding to arrayed compounds – biochemical, biotinylated probe, 635/667 nm fluorescence, primary screen (AID 1100); conditions: small-molecule microarray, higher = more signal
[4] = change in splice reporter luminescence, either direction, cell-based, HEK293, spliceosome inhibition project, primary screen (AID 1101); conditions: HEK293 splicing luciferase reporter, 24 h, higher = more signal, called active from +8 up or from −8 down;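 note: HEK293 cells carrying a splicing-competent luciferase reporter gene; test concentration not given here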
[5] = molecular target: Fibroblast growth factor 10 (Homo sapiens) (UniProt O15520); test: compounds binding fibroblast growth factor 10 – biochemical, small-molecule microarray, 635 nm fluorescence, primary screen (AID 1102); conditions: FGF10 binding, fluorescence 635 nm, higher = more signal
Chain of Fibroblast growth factor 10 (Homo sapiens) (O15520 whole entry, looked up): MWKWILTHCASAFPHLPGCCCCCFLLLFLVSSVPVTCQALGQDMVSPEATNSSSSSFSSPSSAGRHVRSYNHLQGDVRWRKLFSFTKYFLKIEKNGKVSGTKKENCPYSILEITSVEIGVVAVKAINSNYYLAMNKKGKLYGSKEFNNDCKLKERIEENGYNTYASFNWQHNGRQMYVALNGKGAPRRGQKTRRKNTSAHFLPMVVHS

[6] = tested on: glycogen synthase kinase-3 (GSK3A per assay name; protocol says GSK3B); test: compounds binding glycogen synthase kinase-3 – biochemical, small-molecule microarray, 635 nm fluorescence, GSK3A, primary screen (AID 1103); conditions: fluorescence 635 nm, higher = more signal; note: the record names both GSK3A and GSK3B
[7] = molecular target: Epidermal growth factor receptor (Homo sapiens) (UniProt P00533); test: compounds binding epidermal growth factor receptor – biochemical, small-molecule microarray, 635 nm fluorescence, primary screen (AID 1104); conditions: EGFR binding, higher = more signal;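 note: score merges 667 nm emission intensity with spot signal to noise over triplicate slides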
Chain of Epidermal growth factor receptor (Homo sapiens) (P00533 whole entry, looked up): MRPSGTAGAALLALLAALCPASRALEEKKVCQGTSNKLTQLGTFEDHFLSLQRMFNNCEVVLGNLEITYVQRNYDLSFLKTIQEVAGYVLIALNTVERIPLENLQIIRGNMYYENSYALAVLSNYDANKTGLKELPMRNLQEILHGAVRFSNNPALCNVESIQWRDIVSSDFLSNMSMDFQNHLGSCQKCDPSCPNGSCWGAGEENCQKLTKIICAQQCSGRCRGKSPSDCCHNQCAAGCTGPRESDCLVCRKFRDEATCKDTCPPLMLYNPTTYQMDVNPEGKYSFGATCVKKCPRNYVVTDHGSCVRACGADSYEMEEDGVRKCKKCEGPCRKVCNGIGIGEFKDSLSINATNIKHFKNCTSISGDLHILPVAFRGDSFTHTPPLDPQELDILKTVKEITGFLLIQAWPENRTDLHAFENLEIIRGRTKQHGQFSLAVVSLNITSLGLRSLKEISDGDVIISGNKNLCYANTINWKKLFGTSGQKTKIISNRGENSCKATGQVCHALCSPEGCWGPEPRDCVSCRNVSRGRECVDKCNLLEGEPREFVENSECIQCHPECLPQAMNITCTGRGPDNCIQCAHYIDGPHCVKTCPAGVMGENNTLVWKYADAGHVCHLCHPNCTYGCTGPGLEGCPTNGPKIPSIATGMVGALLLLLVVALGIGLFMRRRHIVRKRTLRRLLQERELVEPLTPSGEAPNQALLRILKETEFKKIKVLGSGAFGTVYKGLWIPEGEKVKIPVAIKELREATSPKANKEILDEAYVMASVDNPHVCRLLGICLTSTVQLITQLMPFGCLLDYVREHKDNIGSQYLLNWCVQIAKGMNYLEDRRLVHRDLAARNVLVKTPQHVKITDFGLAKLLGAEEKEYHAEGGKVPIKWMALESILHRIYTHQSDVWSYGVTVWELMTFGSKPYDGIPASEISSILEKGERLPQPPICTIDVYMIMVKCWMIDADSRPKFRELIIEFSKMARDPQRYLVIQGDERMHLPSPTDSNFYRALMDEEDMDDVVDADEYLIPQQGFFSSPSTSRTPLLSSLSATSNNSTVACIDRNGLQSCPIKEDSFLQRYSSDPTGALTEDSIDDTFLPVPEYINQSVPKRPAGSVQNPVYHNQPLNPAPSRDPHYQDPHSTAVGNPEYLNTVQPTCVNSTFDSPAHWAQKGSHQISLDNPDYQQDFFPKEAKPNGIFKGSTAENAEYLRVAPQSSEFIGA

[8] = molecular target: Follistatin-related protein 3 (Homo sapiens) (UniProt O95633); test: compounds binding follistatin-related protein 3 – biochemical, small-molecule microarray, 635 nm fluorescence, primary screen (AID 1105); conditions: FSTL3 binding, higher = more signal;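 note: score merges emission near 667 nm and signal to noise per printed spot across three slides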
Chain of Follistatin-related protein 3 (Homo sapiens) (O95633 whole entry, looked up): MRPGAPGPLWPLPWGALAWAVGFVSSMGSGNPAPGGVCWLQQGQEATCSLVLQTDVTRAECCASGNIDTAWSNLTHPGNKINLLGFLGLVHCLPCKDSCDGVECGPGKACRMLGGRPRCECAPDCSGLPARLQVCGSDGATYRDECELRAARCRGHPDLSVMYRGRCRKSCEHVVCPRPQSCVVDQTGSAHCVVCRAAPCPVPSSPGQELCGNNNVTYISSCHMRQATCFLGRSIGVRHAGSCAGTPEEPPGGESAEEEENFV

[9] = molecular target: Dickkopf-related protein 1 (Homo sapiens) (UniProt O94907); test: small molecules binding DKK1 protein – biochemical, small-molecule microarray, 635 nm fluorescence scan, primary screen (AID 1106); conditions: higher = more signal;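 note: score merges emission near 667 nm with signal to noise over three replicate slides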
Chain of Dickkopf-related protein 1 (Homo sapiens) (O94907 whole entry, looked up): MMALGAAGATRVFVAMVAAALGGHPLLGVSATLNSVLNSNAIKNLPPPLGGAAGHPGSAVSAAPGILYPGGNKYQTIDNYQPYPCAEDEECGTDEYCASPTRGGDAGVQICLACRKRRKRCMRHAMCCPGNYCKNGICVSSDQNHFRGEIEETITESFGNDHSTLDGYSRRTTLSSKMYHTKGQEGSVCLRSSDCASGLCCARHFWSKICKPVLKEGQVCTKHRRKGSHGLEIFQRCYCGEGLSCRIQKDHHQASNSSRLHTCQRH

[10] = tested on: Inhibin beta A chain (activin A); test: small molecules binding activin A – biochemical, small-molecule microarray, 635 nm fluorescence scan, primary screen (AID 1107); conditions: INHBA, higher = more signal;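 note: mouse activin A protein probed at 4.33 µg/mL on printed slides; score merges bound-protein fluorescence near 667 nm with spot signal-to-noise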

Compound | composite z-score [1] | composite z-score [2] | composite z-score [3] | z-score [4] | composite z-score [5] | composite z-score [6] | composite z-score [7] | composite z-score [8] | composite z-score [9] | composite z-score [10]
COc1ccc([Si](C)(C)[C@H]2[C@H](CCO)O[C@@]3(C(=O)N(Cc4cccc(N5C(=O)c6cccc7cccc5c67)c4)c4ccccc43)[C@@H]2C)cc1 | 1.25 | -0.207 | 0.442 | -1.27 (inactive) | 0.668 | 0.149 | -0.437 | 0.277 | -0.701 | -0.345
C[N+](C)(C)CCCCNC(=O)[C@H]1C[C@H]2C(=O)N3CCC[C@H]3C(=O)N2[C@H]1c1ccc(O)cc1 | 1.48 | 0.0607 | -0.152 | 0.0339 (inactive) | 1.39 | 0.521 | 0.967 | 1.49 | 1.82 | -0.443
C=C[C@H](OC)[C@@H](OC(=O)Nc1ccc(SC)cc1)c1ccc(OCCO)cc1 | 1.08 | 0.242 | 0.796 | -1.96 (inactive) | 0.141 | 0.0735 | -0.196 | -0.275 | 0.155 | -0.176
CC(=O)n1cc(C(O)C2C=CC3C(=O)N(c4ccccc4)C(=O)C3N2Nc2ccc(C#N)cc2)c2ccccc21 (stereo not given) | 0.696 | 0.415 | 1.07 | 0.888 (inactive) | 0.879 | 0.186 | -0.105 | 0.0519 | -0.817 | 0.854
CC(C)(C)OC(=O)CC[C@@]1(C(N)=O)N=C(c2ccc(OCCCO)cc2)O[C@@H]1c1ccccc1N=[N+]=[N-] | 1.73 | 0.751 | 0.83 | -0.809 (inactive) | 1.46 | 1.22 | -0.0882 | 0.616 | -0.103 | 0.988
COCCCNC(=O)[C@@]1(Sc2ccc(C)cc2)CC(=O)N(Cc2ccccc2)[C@@H]1c1ccc(CO)cc1 | 1.54 | 0.0112 | 0.144 | -0.74 (inactive) | -0.342 | -0.21 | -0.58 | -0.702 | -0.344 | -0.29
COc1ccc([Si](C)(C)[C@H]2[C@H](CC(=O)N3CCC[C@H]3CO)O[C@@]3(C(=O)N(Cc4cccc(N5CCC5=O)c4)c4ccccc43)[C@@H]2C)cc1 | 1.11 | -0.0732 | -0.222 | 0.566 (inactive) | 1.4 | 1.27 | 0.993 | 1.45 | 0.672 | 0.728
O=C1O[C@@H](c2ccccc2)[C@@H](c2ccccc2)N2[C@@H](c3ccc(O)cc3)[C@]3(C(=O)Nc4ccc(C#CCCO)cc43)[C@@H](C(=O)O)[C@H]12 | 1.67 | 2.56 | 1.64 | -0.545 (inactive) | 0.472 | -0.2 | 0.363 | 1.13 | -0.107 | 1.76
Cc1cccc(/C=C/C=O)c1 | 0 | -0.101 | 0.558 | 0.465 (inactive) | -0.0736 | -0.0687 | -0.391 | 0.119 | -0.214 | 0.561
CN(C)CCCC[C@@H]1NC(=O)[C@@H]2C[C@H](C(=O)NCCCCCCN)[C@H](c3ccc(O)cc3)N2C1=O | 0.812 | 1.46 | 0.848 | -0.0228 (inactive) | 0.987 | 1 | 0.734 | 0.849 | 1.05 | 1.41
[N-]=[N+]=Nc1ccccc1[C@H]1OC(c2ccc(OCCCO)cc2)=N[C@@]1(CCS(=O)(=O)c1ccccc1)C(=O)N1CCOCC1 | 1.5 | 1.8 | 1.46 | -0.829 (inactive) | 1.26 | 1.16 | 0.211 | 0.924 | -0.169 | 0.891
O=C1OCCC/C=C\[C@H]2OC34C=CCN(Cn5nnc6ccccc65)C(=O)[C@H]3N(CCCO)C(=O)[C@@H]4C12 (stereo not given in full) | 0.649 | -0.282 | 0.741 | 0.288 (inactive) | -1.34 | -0.556 | -1.43 | -0.921 | -1.16 | -0.0648
COC(=O)[C@@]1(Cc2ccc(OC)cc2)[C@H]2c3cc(C(=O)N(C)C)n(CCSCCO)c3C[C@H]2CN1C(=O)c1ccccc1 | 0.403 | 1.14 | 1.16 | -2.69 (inactive) | 0.448 | 0.528 | -0.263 | 0.413 | -0.796 | 0.737
Cc1ccc([C@H]2C(C(=O)O)=C[C@@H](C(C)C)N2S(=O)(=O)c2ccc(C)cc2)cc1 | 0.853 | 0.309 | 0.68 | -0.349 (inactive) | 0.265 | 0.914 | -0.206 | -0.103 | -0.329 | 0.479
O=C1c2ccccc2[C@](Cc2ccccc2I)(C(=O)O)[C@H](c2ccc(CO)cc2)N1Cc1ccccc1C(F)(F)F | 0.674 | -0.483 | -0.388 | 0.185 (inactive) | -0.414 | 0.464 | -0.709 | 0.19 | -0.376 | 0.353
[N-]=[N+]=NCc1ccccc1C[C@]1(C(=O)NCc2ccccc2)COC(c2ccc(OCCCO)cc2)=N1 | 0.518 | -0.109 | 0.681 | -0.426 (inactive) | 0.447 | 0.431 | 0.0245 | -0.109 | -0.874 | 0.743
O=C1c2ccccc2[C@@]2(Cc3ccccc3N(Cc3ccccc3)C2=O)[C@H](c2ccc(CO)cc2)N1Cc1ccccc1C(F)(F)F | 1.1 | 0.0463 | 0.847 | 0.0517 (inactive) | -0.665 | -0.866 | -1.09 | -0.71 | -1.38 | 0.581
CCCC[C@H]1C[C@@H]1[C@@H]1N(P(=O)(c2ccccc2)c2ccccc2)[C@](CO)(c2ccccc2)CC12CC2 | 1.09 | 0.639 | 1.01 | -4.35 (inactive) | 0.104 | -0.571 | -0.395 | -0.177 | -1.47 | 0.846
C=CCN1C(=O)[C@]2(Cc3ccccc31)N=C(c1ccc(OCCCO)cc1)O[C@@H]2c1ccccc1 | 0.733 | 0.779 | 0.922 | 0.105 (inactive) | 1.43 | 0.881 | -0.0128 | 0.439 | 0.998 | 1.27
O=C(NCC(O)CO)[C@]1(CCS(=O)(=O)c2ccccc2)N=C(c2ccc(OCCCO)cc2)O[C@@H]1c1ccccc1 (stereo not given in full) | 1.11 | 1.28 | 1.34 | 0.833 (inactive) | 0.305 | 0.516 | -0.498 | -0.365 | -0.868 | 0.529
CCCNC(=O)[C@@]1(C)c2ccccc2C(=O)N(C(C)C)[C@H]1c1ccc(CO)cc1 | 1.2 | 0.695 | 1.09 | 0.208 (inactive) | -0.668 | -0.743 | -1.14 | -0.737 | -0.612 | -0.105
COc1ccc(C#Cc2ccc3c(c2)[C@]2(C(=O)N3)[C@H](c3ccc(OCCO)cc3)N3[C@H](c4ccccc4)[C@H](c4ccccc4)OC(=O)[C@H]3[C@@H]2C(=O)Nc2nc3ccccc3s2)cc1 | 1.29 | 0.771 | 0.72 | 3.63 (inactive) | 1.3 | 1.29 | 0.655 | 1.38 | 0.618 | 0.331
C=CCOC(=O)[C@@H]1[C@H]2C(=O)O[C@H](c3ccccc3)[C@H](c3ccccc3)N2[C@H](c2ccc(OCCOC(=O)[C@H]3C[C@H]4C(=O)N[C@@H](CC(C)C)C(=O)N4[C@H]3c3cccc(OCCO)c3)cc2)[C@@]12C(=O)Nc1ccc(I)cc12 | 1.41 | 0.169 | -0.135 | -0.835 (inactive) | 1.23 | 1.32 | 0.694 | 1.25 | 0.836 | 0.255
O=C1C2C=CC(C(O)C3CC=CCC3)N(n3cnnc3)C2C(=O)N1Cc1ccccc1 (stereo not given) | 0.213 | -0.3 | 0.348 | 0.276 (inactive) | -0.644 | -0.406 | -1.64 | -1 | -0.746 | 0.672
C=CCNC(=O)[C@H]1[C@@H]2C(=O)O[C@@H](c3ccccc3)[C@@H](c3ccccc3)N2[C@@H](c2ccc(OCCO)cc2)[C@]12C(=O)N(C(=O)OCCOC)c1ccc(C#CC3(O)CCCCCC3)cc12 | 1.55 | 0.456 | 0.33 | -0.569 (inactive) | 1.42 | 1.31 | 1.02 | 1.48 | 1.23 | 1.18
Cc1ccc(N2C(=O)c3ccccc3[C@@H](C(=O)NC(C)C)[C@@H]2c2ccc(CO)cc2)nc1 | 1.87 | 0.167 | 0.61 | 0.245 (inactive) | 0.121 | -0.0399 | -0.416 | -0.64 | -0.32 | 0.726
CC(C)(C)OC(=O)CC[C@@]1(C(=O)NCC(O)CO)N=C(c2ccc(OCCCO)cc2)O[C@@H]1c1ccccc1 (stereo not given in full) | 0.317 | 0.652 | 0.811 | -0.658 (inactive) | 0.989 | 0.0733 | -1.19 | -0.583 | -0.693 | 0.203
